This is a sample that favours compounds with a hit; in the whole collection about 19% have one here.
HepG2 tox = counter-screen for TGF-b inhibitors: cytotoxicity in HepG2 cells; HepG2 CAGA-GFP viability, ATP luminescence, 18 h; Potency, µM (series often up to 46.1 µM), for the others: at the top dose activity change, negative = cytotoxicity, usual class: cytotoxic; 410,000 tested, 0.76% active; AID 588856; further: potency means the concentration at half of the fitted maximal effect
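HepG2 CAGA-GFP cells (1000/well, DMEM with 1% FBS) received compound, then TGF-beta at 500 pg/mL final, and were incubated 18 hours at 37 degrees C. Viability was read by CellTiter-Glo luminescence. Media-only wells were set as complete cell-killing and DMSO as no toxicity.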
TDP1 cell noCPT = qHTS for Inhibitors of human tyrosyl-DNA phosphodiesterase 1 (TDP1): qHTS in cells in absence of CPT; DT40 Tdp1-/- hTDP1 cells, no CPT, ATP luminescence, 48 h; Potency, µM (top dose mostly 46.2 µM), for the others: at the highest dose activity change, negative = growth inhibition, most hits filed as inhibitors; 420,000 tested, 15% active; AID 686978, 2013; further: potency means the concentration at half of the fitted maximal effect; on the % scale 0 is the no-effect control and ±100 the full control effect; nearly all actives have a fitted effect of over 55% in size
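Chicken DT40 Tdp1-/- cells complemented with human TDP1, screened without camptothecin (DMSO vehicle only), 400 cells/well. Compounds pin-transferred, cells incubated at 37 °C for at least 48 hr. Growth read as ATP-dependent luminescence (CellTiter-Glo, 30 min at RT).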
IL-1B inflam inh = blocks inflammasome-driven IL-1 beta release. THP-1 LPS/ATP IL-1B secretion, AlphaLISA, 16 h; stronger effect = lower value. activity change, % at 57.5 µM. 360,000 tested, 4.7% active; in the data active means activity change below about -50%; inconclusive means mostly about -30% to -49%; further: on the % scale 0 is the no-effect control and ±100 the full control effect
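THP-1 cells pretreated 1 hr with compounds (up to 57.5 uM final), then stimulated with LPS (250 ng/mL final) plus ATP (1.25 mM final); secreted IL-1B measured by AlphaLISA after 16 hr, decreased signal indicating inhibition.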
ASM inhibitor = inhibitors of human secretory acid sphingomyelinase; placental ASM, HMU-PC fluorogenic substrate, 60 min; Potency, µM (series often up to 57.5 µM), without a hit: at the top dose activity change, negative = inhibition, most hits filed as inhibitors; 340,000 tested, 0.006% active; further: potency means the concentration at half of the fitted maximal effect
Target sequence (P17405 47-631 limits assumed): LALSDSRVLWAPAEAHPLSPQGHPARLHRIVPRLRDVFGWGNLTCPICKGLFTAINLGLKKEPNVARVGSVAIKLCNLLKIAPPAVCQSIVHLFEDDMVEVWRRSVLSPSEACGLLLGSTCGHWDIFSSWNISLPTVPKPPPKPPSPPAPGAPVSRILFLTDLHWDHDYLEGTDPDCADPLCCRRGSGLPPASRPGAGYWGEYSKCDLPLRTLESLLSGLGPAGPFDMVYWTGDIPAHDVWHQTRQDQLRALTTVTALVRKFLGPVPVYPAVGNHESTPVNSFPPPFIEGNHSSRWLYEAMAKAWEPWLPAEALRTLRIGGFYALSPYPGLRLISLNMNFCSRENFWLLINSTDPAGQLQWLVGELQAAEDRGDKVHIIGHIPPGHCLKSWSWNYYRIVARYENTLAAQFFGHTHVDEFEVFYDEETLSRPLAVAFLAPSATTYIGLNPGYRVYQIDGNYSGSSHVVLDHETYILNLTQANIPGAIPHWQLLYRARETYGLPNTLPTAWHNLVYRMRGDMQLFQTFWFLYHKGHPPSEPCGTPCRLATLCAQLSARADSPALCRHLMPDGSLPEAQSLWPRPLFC
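Human placenta-derived ASM enzyme was preincubated with compound for 10 minutes at room temperature, then given fluorogenic substrate HMU-PC0 (9 uM final) for 60 minutes at 37 °C; a pH 10 stop preceded fluorescence reading at Ex 386/Em 447 nm.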
TGFb SMAD3 inh = inhibitors of TGF-b signaling; HepG2 CAGA-GFP TGF-b/SMAD3 reporter, GFP fluorescence, 18 h; TGF-beta stimulated, 500 pg/mL final; Potency, µM (highest dose often 46.1 µM), for inactives: at the highest dose activity, negative = inhibition, most hits filed as inhibitors; 410,000 tested, 1.2% active; AID 588855; further: potency means the concentration at half of the fitted maximal effect; on the % scale 0 is the no-effect control and ±100 the full control effect; nearly all actives have a fitted effect of over 65% in size
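Inhibition of TGF-beta-driven CAGA-GFP reporter expression in HEPG2 cells is measured by cellular GFP fluorescence after 18 h stimulation with 500 pg/mL recombinant TGF-beta in 1% FBS medium at 37 degrees C.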
DT40 TDP1 CPT = growth inhibition of DT40 Tdp1-/-;hTDP1 cells with camptothecin (screen for TDP1 inhibitors); chicken DT40 Tdp1-/-;hTDP1 cells + 20 nM CPT, ATP luminescence, 48 h; Potency, µM (series often up to 46.2 µM), for inactives: at the top dose activity change, negative = growth inhibition, most hits filed as inhibitors; 420,000 tested, 12% active; further: potency means the concentration at half of the fitted maximal effect; on the % scale 0 is the no-effect control and ±100 the full control effect; nearly all actives have a fitted effect of over 55% in size
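Cell growth measured by CellTiter-Glo luminescence after a minimum 48 h, 37 C compound exposure with 20 nM CPT in Tdp1-knockout DT40 cells stably expressing hTDP1, seeded 400/well; qHTS titration format.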
Starred values were filed as active, the others as inactive; i = inactive; u = inconclusive; x = no result shown. Unless noted, the call rests on the fitted dose curve; in most records, active means well fitted curve in the direction sought with a large enough effect; inconclusive means small, poorly fitted or top-dose-only effect, or another doubt; inactive means no such curve, though single readings can be large; an effect the other way counts as inactive or inconclusive.

SMILES	HepG2 tox	TDP1 cell noCPT	IL-1B inflam inh	ASM inhibitor	TGFb SMAD3 inh	DT40 TDP1 CPT
Cc1[nH]c2ccccc2c1C=NNC(=O)c1cc(-c2cccnc2)nc2ccccc12	-5%	7.3µM*	22	-27%	11%	13µM*
CCN(CC)CCNC(=O)C(Cl)=C1C(Cl)=C(Cl)C(Cl)=C1Cl	-47%	16µM*	-100*	-2%	u	u
CCCCc1c(O)nc(SCC(=O)c2ccccc2)[nH]c1=O	-6%	u	18	1%	u	u
CC(C)Nc1nc(Cl)nc(N(C#N)CN2C(=O)c3ccccc3S2(=O)=O)n1	-34%	18µM*	u	1%	u	26µM*
Cc1cccc(-n2cc(CNCCN3CCOC3=O)c(-c3cccc(F)c3)n2)c1	-20%	21µM*	-57*	3%	-21%	u
Cc1cc(C)cc(-n2ccnc2SCC(=O)Nc2ccccc2F)c1	-20%	16µM*	x	x	14%	23µM*
CCOc1ccc(S(=O)(=O)N2CCC(C(=O)NCc3ccccn3)CC2)cc1C	8%	-22%	-25	2%	-3%	-10%
NC(=O)c1ccc(NC(=O)COC(=O)c2cc3c(s2)CCC3)cc1	3%	-23%	15	19%	-16%	u
COc1cccc(NC(=O)CN(C)CC(=O)c2c(C)[nH]c3ccccc23)c1	-18%	u	14	-1%	-16%	u
CCOC(=O)Cn1nc(/C=C/c2ccc(C)cc2)ccc1=O	-4%	23µM*	-28	18%	2%	u
Cc1cccn2c(=O)c3cc(C#N)c(=NC(=O)c4ccncc4)n(CCCOC(C)C)c3nc12	0%	16µM*	-19	i	7%	18µM*
CCc1ccc(OCC(=O)N(Cc2ccc(C)cc2)Cc2ccco2)cc1	-38%	21µM*	x	x	u	u
Clc1ccc2nc(C3CCCCC3)c(Cc3ccsc3)n2c1	-7%	u	0	x	u	23µM*
O=C(N/N=C/c1cccs1)c1ccccn1	-20%	-25%	-25	5%	-1%	-5%
COc1cc(SC)ccc1C(=O)Nc1nc2ccccc2[nH]1	10µM*	2.1µM*	47	5%	18%	3.7µM*
Cc1cc(C)c(NC(=O)Cn2c(=O)n(Cc3ccco3)c(=O)c3ccc(C(=O)NC4CCCC4)cc32)c(C)c1	-19%	u	x	x	8%	u
CCCCOc1cccc(C(=O)N(Cc2cccs2)c2ccc(OC)cc2)c1	-19%	6.5µM*	x	x	x	u
Cc1ccc(-n2nnnc2SC(C)C(N)=O)c(C)c1 (configuration not stated)	-7%	-16%	-17	6%	18%	-11%
COc1ccccc1N1CCN(C(=O)Nc2ccc([N+](=O)[O-])cc2)CC1	2%	16µM*	-14	2%	5%	u
Cc1ccc(NC(=O)CSc2nc3ccc(NC(=O)c4ccco4)cc3s2)c(C)c1	-23%	7.3µM*	x	x	u	16µM*
Cc1ccc(NC(=O)CN(c2ccc(C)cc2)S(=O)(=O)c2cccc3nonc23)cc1	-35%	u	-22	-9%	4%	u
CCCN(C(=O)Cn1ncc2c([nH]c3ccccc32)c1=O)c1ccccc1C	1%	-10%	16	2%	16%	u
O=c1c(-c2cccc(F)c2)nc2cncnc2n1Cc1ccccc1	x	16µM*	x	x	x	u
O=C(Nc1ccc2c(c1)CCC2)c1cnn2c1NC(=C1CC1)C=C2C(F)F	-4%	u	x	x	-3%	u
O=C(Nc1ccc([N+](=O)[O-])cn1)c1cc(-c2cccc(Br)c2)nc2ccccc12	-4%	-18%	0	x	18%	u
SMILES	HepG2 tox	TDP1 cell noCPT	IL-1B inflam inh	ASM inhibitor	TGFb SMAD3 inh	DT40 TDP1 CPT
COC(=O)[C@@]1(Cc2ccc(F)cc2)[C@H]2c3cc(C(=O)N(C)C)n(Cc4ccccc4)c3C[C@H]2CN1C(=O)c1ccccc1	1%	21µM*	-22	8%	u	5.2µM*
CCc1cccc(N=c2c([N+](=O)[O-])nn(-c3ccc4c(c3)OCCO4)n2O)c1	-7%	3.3µM*	0	-15%	u	1.8µM*
Cc1ccc(N2CCN(S(=O)(=O)c3ccc(Cl)c4ccccc34)CC2)c(C)c1	-2%	x	x	x	21%	x
Cc1cccc(/C=C2\Sc3ccc(C(=O)NCC4CCCO4)cc3N(C)C2=O)c1 (configuration not stated)	-39%	u	-9	-1%	-4%	13%
COc1ccc(S(=O)(=O)N(CC(=O)N2CCOCC2)c2ccc(F)cc2)cc1OC	10%	-2%	-5	0%	12%	2%
COc1cc(-c2cnc3c(NC=O)cc(-c4cccnc4)cn23)cc(OC)c1OC	-20%	2.9µM*	99	x	34%	2.9µM*
Fc1cccc(Cc2c(C3CCCCC3)nc3c4ccccc4ccn23)c1	x	13µM*	0	x	x	23µM*
CCc1ccc(-c2ccc3nnc(SCC(=O)Nc4cccc(C(C)=O)c4)n3n2)cc1	-6%	u	x	x	0%	-21%
C=CC(=O)Nc1ccc(Nc2nc(NC3CCC(N(C)C)CC3)nc3c2ncn3C(C)C)cc1 (configuration not stated)	-1%	0.41µM*	-109*	8%	0.63µM*	0.33µM*
CCOC(=O)c1cc(-c2ccc(F)cc2)n(CC(=O)NCc2ccc(OC)cc2)c1C	-30%	u	x	x	-3%	u
CC#CCC(C)[C@H](O)/C=C/[C@@H]1[C@H]2c3cccc(CCCC(=O)O)c3O[C@H]2C[C@H]1O (some centres not stated)	x	3%	x	x	x	3%
CC(NC(=O)/C(C#N)=C1\N=C(NC(=O)c2ccco2)c2ccccc21)c1ccccc1 (configuration not stated)	1%	-22%	20	-12%	9%	10%
COc1cc2sc(-c3ccc(S(C)(=O)=O)cc3)c(C(=O)NCc3ccc(C)o3)c2cc1OC	-4%	13µM*	3	66%	7%	u
Cc1ccc(NC(=S)N2CCC(NC(=O)c3ccc(F)cc3)CC2)cc1C	8%	-27%	-13	0%	u	-1%
CN(CCO)c1ccc(-c2n[nH]c(=O)c3ccccc23)cc1[N+](=O)[O-]	-35%	u	-1	-7%	-7%	u
COc1ccc(NC(=O)Nc2cccc3c2O[C@H](CN(C)Cc2ccc(-c4ccccc4)cc2)[C@@H](C)CN([C@H](C)CO)C3=O)cc1	0%	12µM*	57	-20%	1%	8.2µM*
Cc1coc2cc3oc(=O)c(CCC(=O)NCCCN4CCOCC4)c(C)c3cc12	-2%	u	1	20%	16%	u

High-throughput results from PubChem.
